As usually defined, the inhibition is the relative decrease from the control value, in per cent.

Each structure is given as a SMILES string. The campaign covered roughly 91,000 compounds. About 160 (0.18%) were called active. The full list was thinned out, with actives kept by preference. Unmarked numbers belong to inactive results.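 How the source made its calls: active means inhibition above the batch mean plus 3 SD and confirmed as a hit by visual image inspection (cut at about 30% in these data, passing the limit was not always enough); inconclusive means above the inhibition threshold but rejected on visual inspection; inactive means the rest.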

From PubChem BioAssay AID836 (Columbia University Molecular Screening Center, 2007) come the findings set out here.

This experiment in a line: disruptors of actin filament network in HUVEC – imaging, phalloidin staining, high-content imaging, primary screen (AID 836). The note with it: HUVEC TNFa F-actin phalloidin imaging, at 2 µM, hits give high values.
For `COc1ccc([N+](=O)[O-])cc1NC(=O)CCc1ccccc1`, the inhibition was 9.1%. `COC(=O)c1c(CCl)noc1C(=O)NC(C)C`: the inhibition is -7%.

For the molecule `COC(=O)Nc1sc2nc(C)cc(C)c2c1-n1cccc1`, the inhibition is -0.5%. With `CSc1ccccc1-c1nnc(-c2ccc(Cl)cc2)o1` the figure was -9.7%. As for `N#C/C(=C(/O)COc1cccc2ccccc12)c1nc2ccccc2[nH]1`, the figure is -7.4%; as for `CC(C)(C)NS(=O)(=O)c1ccc(NC(=O)NC2CCCCC2)cc1`, 2.8%. As for `CCOC(=O)CC(=O)CSc1nc(-c2ccccc2)cc(-c2ccc(Cl)cc2)c1C#N`, the figure is -2.9%; as for `Cc1ccc(SCC(=O)NC(=O)NCc2ccco2)c(C)c1`, 1.6%.

For `Cc1cc(C)c2c3c(sc2n1)C(c1ccccc1)C(C#N)=C(N)O3` (centres undefined), the inhibition is 7.5%. As for `CCOC(=O)C1=C(CN2CCc3ccccc32)NC(=O)NC1c1cc(C)ccc1C` (centres undefined), the figure is -13.1%. For the molecule `COc1nc(-c2ccc(Cl)cc2)ccc1-c1noc(-c2cccs2)n1`, the inhibition is 19.6%. With `COc1cc(C2CC(=O)c3cnc(NC(C)=O)nc3C2)cc(OC)c1OC` (centres undefined) the figure was -1.6%; with `O=C(Cn1ccc([N+](=O)[O-])n1)NCc1cccs1`, -5.1%; with `CCn1cc(C(=O)N/N=C(/C)c2ccc(F)cc2)c(=O)c2cc(F)c(N3CCCC3)cc21`, 15.8%. As for `COc1cc(C2C(C(=O)OCCC#N)=C(C)NC3=C2S(=O)(=O)c2ccccc23)cc(OC)c1OC` (centres undefined), the figure is -21.9%.

For the molecule `CCCc1ccc(-c2c(C)sc(NC(=O)c3ccnn3C)c2C#N)cc1`, the inhibition was 10%. For `O=C(Nc1ncc2c(n1)CC(c1ccco1)CC2=O)c1ccc(Cl)cc1` (centres undefined), the inhibition was 100% (active). `Cc1nc(C)c(C(=O)N(c2ccc(C)c(C)c2)C(C(=O)NCc2ccco2)c2ccccc2)s1` (centres undefined): the inhibition is 29.1%. Take `Cc1ccccc1NC(=O)c1ccccc1NS(=O)(=O)c1cccc2cccnc12`: the inhibition is -7.4%. Regarding `Cc1cc(OC(=O)c2ccc(Cl)cc2)cc(=O)n1C`, the inhibition was 2.4%. As for `O=C(NC1CCc2ccccc21)C12CN(Cc3ccccc3)CC1C(c1cccc([N+](=O)[O-])c1)=NO2` (centres undefined), the figure is 11.9%; as for `COc1ccc(C(=O)c2c(C)oc3cc([N+](=O)[O-])c(O)c([N+](=O)[O-])c23)cc1`, 3.1%. As for `Cn1sc(NC(=O)c2ccccc2)nc1=O`, the figure is -7.1%; as for `COC(=O)c1ccc(C2C(Oc3ccccc3C)C(=O)N2CCc2ccc(OC)c(OC)c2)cc1` (centres undefined), 3.1%. With `Cc1ccc(S(=O)(=O)N(CC(=O)NCCSC2CCCCC2)c2ccccc2F)cc1` the figure was 1.5%; with `N#CC1=C(N)N(c2ccc(F)cc2)C(=O)C1`, -25.3%; with `C/C(=N/NC(=O)c1ccc(NC(=O)c2ccc(F)cc2)cc1)c1ccccc1`, -18.2%. `Cc1ccc(N2CCN(/N=C/c3cccs3)CC2)cc1`: the inhibition was -35.9%. With `O=c1oc2c(Cl)cc(Cl)cc2cc1-c1nnc(Nc2ccccc2F)s1` the figure was 5%; with `COc1ccc(OC)c2sc(NC(=O)C3COc4ccccc4O3)nc12` (centres undefined), -2.9%; with `CC1CC(C)CN(S(=O)(=O)c2cccc(C(=O)N3C(=O)c4cccc(N)c4C3=O)c2)C1` (centres undefined), -15.2%. For the molecule `CCC1(C)Cc2c(sc3nc4n(c(=O)c23)CCCS4)CO1` (centres undefined), the inhibition was -10.6%. As for `N#C/C(=C1/CCCN1)c1ccccn1`, the figure is -5.5%; as for `Cc1c(CCO)c(=O)[nH]n1C(=O)c1c(F)cccc1F`, 14.6%.
